# About 83,000 compounds went through this panel and 20% of them were active in at least one assay; those are over-represented in the sample as a whole.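 Single-dose data. Exposure time 48 hours. Values below 10 considered active.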 A number with no mark means an inactive call. The source made the active and inactive calls.
# What was measured:
# Experiment in all cases: NCI-60 one-dose screen, 48 h (100 = growth as untreated, 0 = no growth, -100 = all killed)
# Conditions in all cases: 10 µM unless noted
# DU-145 prostate = tested on: DU-145 prostate
# K-562 leukemia = tested on: K-562 leukemia
# MALME-3M melanoma = tested on: MALME-3M melanoma
# MDA-MB-231 breast = tested on: MDA-MB-231 breast
# RXF 393 renal = tested on: RXF 393 renal
# SF-268 CNS = tested on: SF-268 CNS
# SF-295 CNS = tested on: SF-295 CNS
# SF-539 CNS = tested on: SF-539 CNS
# UACC-257 melanoma = tested on: UACC-257 melanoma
# M14 melanoma = tested on: M14 melanoma
# HCT-15 colon = tested on: HCT-15 colon
# HT29 colon = tested on: HT29 colon
# SNB-75 CNS = tested on: SNB-75 CNS
# SNB-19 CNS = tested on: SNB-19 CNS
# U251 CNS = tested on: U251 CNS
# PC-3 prostate = tested on: PC-3 prostate
# SK-MEL-5 melanoma = tested on: SK-MEL-5 melanoma
# UACC-62 melanoma = tested on: UACC-62 melanoma
# LOX IMVI melanoma = tested on: LOX IMVI melanoma
# SK-MEL-28 melanoma = tested on: SK-MEL-28 melanoma
SMILES,growth (DU-145 prostate),growth (K-562 leukemia),growth (MALME-3M melanoma),growth (MDA-MB-231 breast),growth (RXF 393 renal),growth (SF-268 CNS),growth (SF-295 CNS),growth (SF-539 CNS),growth (UACC-257 melanoma),growth (M14 melanoma),growth (HCT-15 colon),growth (HT29 colon),growth (SNB-75 CNS),growth (SNB-19 CNS),growth (U251 CNS),growth (PC-3 prostate),growth (SK-MEL-5 melanoma),growth (UACC-62 melanoma),growth (LOX IMVI melanoma),growth (SK-MEL-28 melanoma)
CCOC(=O)/C(=C/c1ccc([N+](=O)[O-])cc1)C(=O)c1ccccc1,65.3%,4.82% (active),32.4%,20.1%,-11.1% (active),24.5%,81.6%,-24.9% (active),45.4%,32.4%,-15.2% (active),-23.7% (active),47%,51.5%,26%,5.94% (active),62.4%,19.7%,-68.2% (active),-29.4% (active)
Cc1nn(C)c2ncnc(Nc3ccccc3Br)c12,103%,97.1%,111%,85.2%,104%,99.2%,95.8%,99.9%,105%,101%,101%,97.7%,111%,101%,95.3%,102%,97.7%,93.3%,101%,102%
CCOC(=O)CC1CSC(N/N=C(/C)c2cccc(C(F)(F)F)c2)=N1 (stereo not given),102%,80.6%,95.3%,94.4%,109%,100%,93.5%,103%,87.9%,101%,93.8%,94.3%,98.3%,106%,98.4%,97.8%,105%,97.1%,104%,107%
C(=N\Nc1nnc2n1N=C(c1ccccc1)CS2)/c1ccc(OCc2ccccc2)cc1,104%,57.6%,125%,108%,80.1%,115%,101%,102%,103%,113%,97.4%,114%,108%,102%,97.6%,76.2%,82.9%,89.8%,95.8%,104%

# Source: PubChem BioAssay (NCI)
